Screens deposited in PubChem BioAssay by several laboratories.
An excerpt weighted towards active compounds, which were near 3.2% of everything screened.
ANO1 activ – TMEM16A chloride channel activators or potentiators, primary screen, cell-based, HTS; Anoctamin-1 (Mus musculus), Q8BHY3; HEK293 TMEM16A/YFP-H148Q/I152L, iodide quench fluorescence; hits give low values; B-score at 10 µM; hit rate 0.3% among 340,000; AID 623877, 2012;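 active = fluorescence-ratio B-score plate-corrected deviation score at least 3 library SD below zero, with starting fluorescence score within 5 deviations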;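 note: channel opened by trigger with iodide after compound preincubation; score built on the fluorescence ratio of max minus min over baseline; more negative score means more quench and so TMEM16A activation or potentiation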
PHOSPHO1 inh – PubChem AID 1565. recombinant PHOSPHO1, absorbance phosphatase assay. inhibition, % at 13.3 µM. hit rate 1.1% among 290,000; in the data active = inhibition above about 60%
TMEM16A inh – TMEM16A chloride channel inhibitors, primary screen, cell-based, HTS. Anoctamin-1 (Mus musculus), Q8BHY3. HEK293 TMEM16A/YFP iodide influx fluorescence, ionomycin. normalized B-score (activity score, 25-100; higher = stronger inhibition) at 10 µM. hit rate 1.2% among 310,000. AID 588511, 2011;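 active = ratio plate-corrected score three or more library SD toward inhibition, starting fluorescence score within five deviations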;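 note: score derived from kinetic fluorescence span divided by baseline fluorescence per well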
CHT block – inhibitors of human choline transporter CHT | CHT-expressing cells, membrane potential dye, choline response; hits give low values | B-score at 10 µM | hit rate 0.86% among 310,000 | AID 488975, 2010;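 active = B-score over 3 SD under the library average, and starting fluorescence ratio not unusually high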;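 note: choline stimulus applied at its EC90 after an EC20 pre-addition; B-score computed on integrated fluorescence ratio after choline addition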
Target sequence (Q9GZV3 whole entry, looked up): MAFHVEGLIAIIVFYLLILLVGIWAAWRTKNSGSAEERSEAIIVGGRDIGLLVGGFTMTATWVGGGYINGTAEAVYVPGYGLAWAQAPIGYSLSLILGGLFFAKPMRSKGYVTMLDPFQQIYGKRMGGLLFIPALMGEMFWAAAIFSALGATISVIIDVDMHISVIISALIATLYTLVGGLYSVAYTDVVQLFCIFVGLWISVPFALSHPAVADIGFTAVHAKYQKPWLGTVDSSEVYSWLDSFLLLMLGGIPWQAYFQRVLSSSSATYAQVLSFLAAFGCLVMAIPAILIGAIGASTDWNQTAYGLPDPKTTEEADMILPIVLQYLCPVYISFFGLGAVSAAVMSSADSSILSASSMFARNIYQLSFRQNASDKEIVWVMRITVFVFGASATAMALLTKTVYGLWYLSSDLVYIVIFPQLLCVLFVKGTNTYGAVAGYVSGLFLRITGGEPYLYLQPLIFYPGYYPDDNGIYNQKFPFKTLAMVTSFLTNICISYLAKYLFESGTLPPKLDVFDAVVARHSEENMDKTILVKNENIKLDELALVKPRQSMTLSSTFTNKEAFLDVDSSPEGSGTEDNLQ
HDAC3 inh – HDAC3 deacetylase inhibitors, primary screen, biochemical, fluorescence, cell-free homogeneous | recombinant HDAC3, fluorogenic peptide/trypsin coupled | inhibition, % at 8.3 µM | hit rate 0.15% among 320,000 | AID 2718, 2010; in the data active = inhibition above about 26%, passing the limit was not always enough
CHT PAM – CHT positive allosteric modulators, primary screen, cell-based, membrane potential dye, choline EC20; High affinity choline transporter 1 (Homo sapiens), Q9GZV3; CHT-expressing cells; hits give high values; LV-AA mutant CHT in HEK293 cells; B-score at 10 µM; hit rate 0.49% among 310,000; AID 488977, 2010;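 active = initial fluorescence not abnormally high and integrated response B-score, plate-corrected, over 3 SD above library mean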
CHT activ conf – CHT activators, confirmation, cell-based, membrane potential dye, duplicate; activation, % at 10 µM; shares compounds with CHT PAM; CHT-expressing cells, membrane potential dye fluorescence (FDSS); % of choline EC20–EC90 response window; HEK293 expressing CHT LV-AA mutant; choline added at its EC20; hit rate 91% among 2,500;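 active = primary screen active, with duplicate mean activation above negative control mean plus 3 SD, cut at about 11% in these data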
HEK293 MP dye – membrane potential response in parental HEK293 cells, counter-screen for CHT activator project, cell-based, membrane potential dye; shares compounds with CHT PAM; membrane potential dye fluorescence (FDSS); measured after EC20 choline addition; ratio readout change at 10 µM, hits read low; hit rate 62% among 2,500;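 active = duplicate-averaged ratio beyond 3 SD from buffer wells, up or down, though filed actives are nearly all decreases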
Large screens that a line does not name were inactive (follow-up assays come after a bar, where shown).

Cc1cccn2c1nc(=S)n2C(=O)c1ccco1	none | CHT activ conf 27 | HEK293 MP dye -21
O=C(NCc1ccc(F)cc1)c1cccs1	none (no result: PHOSPHO1 inh)
CC/C(=N\Nc1nncc2ccccc12)c1ccc(F)cc1	none
O=C1NC(=O)C(c2cccs2)(c2cccs2)N1	none
CSc1nsc(SCC(=O)N2CCc3ccccc32)n1	none
CN1C(=S)SC(N(O)C(=O)Nc2ccccc2)C1(C)C (centres undefined)	none
CCOC(=O)c1sc2ncnc(N3CCN(CC)CC3)c2c1C	none | CHT activ conf 45 | HEK293 MP dye -43
CN1CCN(C=Nc2nc3ccccc3nc2N2CCCC2)CC1	CHT PAM 6.7 | CHT activ conf 26 | HEK293 MP dye -52
COC(=O)c1ccc2c(=O)n(Cc3ccc4c(c3)OCO4)c(=S)[nH]c2c1	none
Cn1c(CSc2nc3ccccc3s2)nnc1SCC(=O)NCc1ccccn1	none
Cn1c(N)c(S(=O)(=O)N2CCN(C(=O)c3ccco3)CC2)c(=O)n(C)c1=O	none
CC(=O)CCc1ccc(OCCCCN2CCC(Cc3ccccc3)CC2)cc1	none | CHT activ conf 15 | HEK293 MP dye -26
CCOc1cc(N2CCOCC2)c(OCC)cc1NC(=O)CSc1nc(N)cc(=O)[nH]1	none (no result: PHOSPHO1 inh, TMEM16A inh, CHT block, CHT PAM)
C=C(C(=O)Oc1ccccc1C(C)(C)C)c1ccccc1	none (no result: ANO1 activ, PHOSPHO1 inh, TMEM16A inh, CHT block, CHT PAM)
Cn1c(N/N=C/c2c[nH]c3ccccc23)nc2ccccc21	none | CHT activ conf 33 | HEK293 MP dye -59
CCOC(=O)n1cc(C(=O)c2ccccc2O)cn1	none | CHT activ conf 30 | HEK293 MP dye -38
CN(C)CCNC(=O)NC1CCCCC1	none
COc1ccccc1OCC(=O)Nc1ccc2c(c1)n(C)c(=O)n2C	CHT PAM 6.6 | CHT activ conf 63 | HEK293 MP dye -53
CCN(CC)c1ccc(/C=N/NC(=O)c2ccco2)cc1	none | CHT activ conf 31 | HEK293 MP dye inactive
CN1C(=O)CS/C1=N\NC(=O)COc1cccc2cccnc12	CHT PAM 6.6 | CHT activ conf 48 | HEK293 MP dye -56
O=[N+]([O-])c1ccc2nc(-c3cccnc3)[nH]c2c1	none | CHT activ conf 52 | HEK293 MP dye -54
CC(=O)NCCc1nc2ccccc2n1CCOc1cccc(C)c1	none
CSc1nnc(-c2ccccc2N=Cc2c(C)[nH]n(-c3ccc4ccccc4c3)c2=O)c(=O)[nH]1	CHT PAM 8.3 | CHT activ conf 24 | HEK293 MP dye inactive
Cc1ccccc1C(=O)NNC(=S)NC(=O)c1cccs1	none
CC(C)c1ccc(C2(C)NC(=O)N(CC(=O)NC3CCCC(C)C3C)C2=O)cc1 (centres undefined)	none (no result: PHOSPHO1 inh, TMEM16A inh, CHT block, CHT PAM)
CC[n+]1c(C)n(-c2ccccc2)c2ccc(C(=O)OC)cc21	CHT PAM 7.5 | CHT activ conf 32 | HEK293 MP dye -29
COc1ccc(-c2nnc3ccc(SCC(N)=O)nn23)cc1OC	none | CHT activ conf 31 | HEK293 MP dye -31
CCc1cc(CNC(=O)c2ccc(OC3CCN(CCc4ccccc4)CC3)cc2)on1	CHT PAM 6.5 | CHT activ conf inactive | HEK293 MP dye -25
CCC(C)n1c(=N)c(C#N)cc2c(=O)n3ccccc3nc21 (centres undefined)	none
CC1CCc2nn(CC(=O)Nc3ccc(F)cc3F)cc2C1 (centres undefined)	none
Cc1ccc(-c2nn3c(C)nnc3s2)cc1NC(=O)c1cccnc1	CHT PAM 8.3 | CHT activ conf 59 | HEK293 MP dye -54
COc1cc(C(=O)OCC(=O)N(C)Cc2ccccc2)cc(OC)c1OC	none
Cc1ccccc1CN1CCN(C(=O)c2ccco2)CC1	none
CCCCCC(=O)Cc1cc(O)cc2c1C(=O)Oc1cc(O)c(C(=O)O)c(CCCCC)c1O2	TMEM16A inh 25 (no result: ANO1 activ) | CHT activ conf 30 | HEK293 MP dye -50
Cc1cc(=O)n2c3ccccc3n(CC(O)CN3CCN(Cc4ccccc4)CC3)c2c1C#N (centres undefined)	CHT PAM 7.6 | CHT activ conf 51 | HEK293 MP dye -55
CCOC(=O)C1(CCOc2ccccc2)CCN(Cc2cccn2-c2ncccn2)CC1	CHT PAM 15 | CHT activ conf 38 | HEK293 MP dye inactive
O=C(c1ccco1)N1N=C(c2cccs2)CC1c1ccccc1O (centres undefined)	none
COc1cccc(CC2(CO)CCN(Cc3ccc(NC(C)=O)cc3)CC2)c1	none
Cc1cc(N2CCOCC2)nc2ccc(NC(=O)CCC(=O)N3CCCC(C)C3)cc12 (centres undefined)	none | CHT activ conf 41 | HEK293 MP dye -36
Cc1c(/C=N/NC(=O)c2cccnc2)c2ccccc2n1Cc1ccccc1	none
Cc1ccc2nc(CCc3ccc(N)cc3)[nH]c2c1	none
CC1CCN(S(=O)(=O)c2ccc3c(ccn3CCC(=O)NC(C)C)c2)CC1	none
CN=c1scc(-c2ccc(Br)cc2)n1C	none | CHT activ conf 35 | HEK293 MP dye -44
CC(C)(C)OC(=O)n1cc(C(=O)c2ccccc2O)cn1	none
O=c1ccn([C@@H]2O[C@H](CO)[C@@H](O)[C@H]2O)c(=O)[nH]1	none
CN(c1ccccc1)S(=O)(=O)c1ccc(NC(=O)c2ccccc2)cc1	none
